In PubChem BioAssay (NCATS) one finds Potency data, which are given here for 36 compounds.

Records with an inconclusive call do not appear. Where a call stands in place of a potency, no number is given. Activity calls are given as the source filed them. Calls come from the whole dose curve; as a rule, active = well fitted curve in the direction sought with a large enough effect; inconclusive = small, poorly fitted or top-dose-only effect, or another doubt; inactive = no such curve, though single readings can be large; an effect the other way counts as inactive or inconclusive. Where a SMILES comes first, the peptide text is derived from it. [ ]: non-standard residue; d: D form. pGlu = O=C1CC[C@@H](C(=O)O)N1; Thz = O=C(O)[C@@H]1CSCN1

Ubiquitin carboxyl-terminal hydrolase 1 (Homo sapiens), sequence (O94782 whole entry, looked up): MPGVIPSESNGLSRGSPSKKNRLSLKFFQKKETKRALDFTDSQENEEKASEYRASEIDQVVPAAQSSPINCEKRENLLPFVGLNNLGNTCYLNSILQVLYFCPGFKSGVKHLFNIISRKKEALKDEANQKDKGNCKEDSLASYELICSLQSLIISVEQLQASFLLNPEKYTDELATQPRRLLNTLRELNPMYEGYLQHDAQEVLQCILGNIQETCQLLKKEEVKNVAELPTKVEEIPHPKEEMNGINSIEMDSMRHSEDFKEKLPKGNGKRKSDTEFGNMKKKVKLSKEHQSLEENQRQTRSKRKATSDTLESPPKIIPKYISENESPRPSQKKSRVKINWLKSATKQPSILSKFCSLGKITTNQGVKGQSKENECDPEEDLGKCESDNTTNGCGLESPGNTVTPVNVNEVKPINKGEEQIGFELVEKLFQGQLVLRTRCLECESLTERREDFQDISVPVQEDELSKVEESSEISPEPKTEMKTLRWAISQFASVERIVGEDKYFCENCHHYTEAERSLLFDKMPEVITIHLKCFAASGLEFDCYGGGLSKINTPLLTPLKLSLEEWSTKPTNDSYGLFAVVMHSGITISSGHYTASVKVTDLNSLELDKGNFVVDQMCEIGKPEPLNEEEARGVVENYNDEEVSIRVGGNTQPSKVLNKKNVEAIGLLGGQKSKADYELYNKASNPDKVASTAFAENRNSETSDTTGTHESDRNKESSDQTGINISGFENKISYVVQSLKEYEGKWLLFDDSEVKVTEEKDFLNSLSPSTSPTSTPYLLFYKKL
phosphoglycerate mutase (Leishmania major), sequence (Q4Q090 1-553): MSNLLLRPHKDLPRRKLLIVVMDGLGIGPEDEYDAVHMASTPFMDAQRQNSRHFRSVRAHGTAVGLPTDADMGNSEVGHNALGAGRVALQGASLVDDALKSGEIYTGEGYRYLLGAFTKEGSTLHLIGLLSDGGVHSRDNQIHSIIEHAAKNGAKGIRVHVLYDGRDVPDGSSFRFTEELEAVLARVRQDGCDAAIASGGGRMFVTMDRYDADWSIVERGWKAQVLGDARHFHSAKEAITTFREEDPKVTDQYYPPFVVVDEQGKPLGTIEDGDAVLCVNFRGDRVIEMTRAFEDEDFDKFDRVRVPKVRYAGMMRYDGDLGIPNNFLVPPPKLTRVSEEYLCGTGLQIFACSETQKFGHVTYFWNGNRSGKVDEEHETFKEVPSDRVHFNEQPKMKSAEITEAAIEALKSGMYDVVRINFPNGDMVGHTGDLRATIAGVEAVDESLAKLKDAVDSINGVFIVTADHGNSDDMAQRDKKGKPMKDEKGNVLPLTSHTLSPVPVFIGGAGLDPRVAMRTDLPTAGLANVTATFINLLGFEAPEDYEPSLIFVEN

The target in one experiment is phosphoglycerate mutase (Leishmania major) (UniProt Q4Q090). Nature of the experiment: qHTS Validation Assay to Find Inhibitors of Phosphoglycerate Mutase (AID 504548). The conditions noted are these: biochemical enzyme activity; Potency: inhibition qHTS; series mostly up to 57.5 µM. The procedure, abridged:
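Lm PGAM 1.25nM final; 100 mM TEA pH 7.6, 5 mM MgCl2, 0.01% Tween-20; 45 min RT; Kinase-GloPlus, 10 min; end-point luminescence. Enzyme-free wells as negative controls.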
(qHTS replaces the single test concentration by a dilution series.)
Turning to `O=C1C(SCCO)=C(SCCO)C(=O)c2ccccc21`, the Potency entry was “inactive”.

Take `CO/N=C(\C(=O)N[C@@H]1C(=O)N2C(C(=O)O)=C(COC(C)=O)CS[C@H]12)c1csc(N)n1`: the Potency entry was “inactive”.

As for `Oc1ccccc1O`, the Potency result was “inactive”.

A further experiment concerns the target Ubiquitin carboxyl-terminal hydrolase 1 (Homo sapiens) (UniProt O94782). Briefly: Inhibitors of USP1/UAF1: Pilot qHTS (AID 504865). Note: nearly all actives have a fitted effect of over 35% in size. Note: potency is the fitted concentration of half-maximal effect. The conditions noted are these: purified USP1/UAF1, Ub-rhodamine cleavage fluorescence; series mostly up to 114 µM. In outline:
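Deubiquitinase activity followed as kinetic rhodamine fluorescence release from 150 nM Ub-Rho. 1 nM USP1/UAF1 with compound, after 15 min room-temperature preincubation, in HEPES pH 7.8 buffer containing TCEP, EDTA, BSA and Tween-20.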
In the case of `COc1cc2c3cc1Oc1cc(ccc1O)C[C@@H]1c4c(cc(OC)c(O)c4Oc4ccc(cc4)C[C@@H]3N(C)CC2)CC[N+]1(C)C`, the Potency result is “inactive”.

With `O=C1C(SCCO)=C(SCCO)C(=O)c2ccccc21`, the Potency is 15.8 µM (active).

For `O=C(O)Cc1ccc(-c2ccccc2)cc1`, the Potency result was “inactive”.

In the case of `COc1cc(NC(C)CCCN)c2ncccc2c1` (centres undefined), the Potency was 39.8 µM (active).

As for `[O-][n+]1ccccc1SSc1cccc[n+]1[O-]`, the Potency result is “inactive”.

As for `Cc1ccc(O)c(-n2nc3ccccc3n2)c1`, the Potency result is “inactive”.

Take `CN(C)c1ccc(C(=C2C=CC(=[N+](C)C)C=C2)c2ccccc2)cc1`: the Potency was 50.1 µM (active).

Regarding `CC1(C)S[C@@H]2[C@H](NC(=O)[C@H](NC(=O)N3CCN(S(C)(=O)=O)C3=O)c3ccccc3)C(=O)N2[C@H]1C(=O)O`, the Potency entry is “inactive”.

Turning to `CCOc1ccc2nc(S(N)(=O)=O)sc2c1`, the Potency entry was “inactive”.

Consider `CCCSc1ccc2nc(NC(=O)OC)[nH]c2c1`, for which the Potency result is “inactive”.

`CC(C(=O)O)c1ccc(C(=O)c2cccs2)cc1` (centres undefined): the Potency result was “inactive”.

Consider `Oc1c(Br)cc(Br)c2cccnc12`, for which the Potency entry was “inactive”.

Regarding `O=C1CC[C@@H](C(=O)N2CSC[C@H]2C(=O)O)N1` ([pGlu]-[Thz]-OH), the Potency entry is “inactive”.

Take `O=C1CN(/N=C/c2ccc(-c3ccc([N+](=O)[O-])cc3)o2)C(=O)N1`: the Potency result was “inactive”.

Consider `CO/N=C(\C(=O)N[C@@H]1C(=O)N2C(C(=O)O)=C(COC(C)=O)CS[C@H]12)c1csc(N)n1`, for which the Potency entry is “inactive”.

As for `Cc1nc2ccccc2n1Cc1ccc(Cl)cc1`, the Potency result is “inactive”.

`Oc1ccccc1O`: the Potency entry was “inactive”.

In the case of `c1ccc2sc(SN3CCOCC3)nc2c1`, the Potency entry is “inactive”.

Turning to `O=C(O)[C@H](CC(=O)N1C[C@H]2CCCC[C@H]2C1)Cc1ccccc1`, the Potency entry was “inactive”.

For `O=C(/C=C/c1ccccc1)NCCO`, the Potency result is “inactive”.

As to `CCCCC[C@H](O)/C=C/[C@@H]1[C@@H](C/C=C\CCCC(=O)O)[C@@H](O)C[C@H]1O`, the Potency entry was “inactive”.

In the case of `N=C(N)N`, the Potency entry was “inactive”.

In the case of `C=C(Nc1ccc(OCC)cc1)Nc1ccc(OCC)cc1`, the Potency result was “inactive”.

Consider `Cc1cc(O)c2ccccc2c1O`, for which the Potency entry was “inactive”.

For the compound `O=C(O)COc1ccc(C(=O)c2cccs2)c(Cl)c1Cl`, the Potency result was “inactive”.

`CC1(C)C[C@@H]1C(=O)N/C(=C\CCCCSC[C@H](N)C(=O)O)C(=O)O`: the Potency entry is “inactive”.

`CCCC(=O)OC[C@@H](OC(=O)CCC)[C@@H](OC(=O)CCC)[C@H](Cn1c2nc(=O)[nH]c(=O)c-2nc2cc(C)c(C)cc21)OC(=O)CCC`: the Potency was 39.8 µM (active).

For `Clc1ccccc1-c1nc(-c2ccncc2)no1`, the Potency result was “inactive”.

On to `CC1(C)[C@@H](O)CC[C@]2(C)[C@H]3C(=O)C=C4[C@@H]5C[C@@](C)(C(=O)O)CC[C@]5(C)CC[C@@]4(C)[C@]3(C)CC[C@@H]12`, for which the Potency entry was “inactive”.

As to `COc1cc(/C=C/C(=O)N2CCN(CC(=O)N3CCCC3)CC2)cc(OC)c1OC`, the Potency entry was “inactive”.

Take `CCCCCC[C@@H](O)C/C=C\CCCCCCCC(=O)O`: the Potency result is “inactive”.

Turning to `Cc1[nH]cnc1CN1CCc2c(c3ccccc3n2C)C1=O`, the Potency entry is “inactive”.

Consider `Cc1c(N)c(=O)n(-c2ccccc2)n1C`, for which the Potency entry is “inactive”.

Turning to `NC(=O)C(c1ccccc1)(c1ccccc1)[C@@H]1CCN(CCc2ccc3c(c2)CCO3)C1`, the Potency entry was “inactive”.

For the compound `CCOC(=O)c1ccccc1O`, the Potency entry is “inactive”.

For the compound `C=CCN1C(=O)C(CC(C)C)NC1=S` (centres undefined), the Potency entry is “inactive”.
